In PubChem BioAssay (NCI):
This is part of a sample that, as a whole, favours compounds with a hit. Of some 83,000 tested, about 20% had one in any assay.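 Single-dose data. Exposure time 48 hours. Values below 10 considered active.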 Unmarked numbers belong to inactive results. Active and inactive are the calls of the source.

Key:
Experiment in all cases: NCI-60 one-dose screen, 48 h (100 = growth as untreated, 0 = no growth, -100 = all killed)
Details in all cases: 10 µM unless noted
NCI-H23 lung = tested on: NCI-H23 lung
NCI-H226 lung = tested on: NCI-H226 lung
NCI-H322M lung = tested on: NCI-H322M lung
HOP-62 NSCLC = tested on: HOP-62 NSCLC
NCI-H460 lung = tested on: NCI-H460 lung
HOP-92 NSCLC = tested on: HOP-92 NSCLC
NCI-H522 lung = tested on: NCI-H522 lung
A549/ATCC NSCLC = tested on: A549/ATCC NSCLC
786-0 renal = tested on: 786-0 renal
COLO 205 colon = tested on: COLO 205 colon
DU-145 prostate = tested on: DU-145 prostate
K-562 leukemia = tested on: K-562 leukemia
MALME-3M melanoma = tested on: MALME-3M melanoma
MDA-MB-231 breast = tested on: MDA-MB-231 breast
RXF 393 renal = tested on: RXF 393 renal
SF-268 CNS = tested on: SF-268 CNS
SF-295 CNS = tested on: SF-295 CNS
SF-539 CNS = tested on: SF-539 CNS
UACC-257 melanoma = tested on: UACC-257 melanoma
M14 melanoma = tested on: M14 melanoma

SMILES | growth (NCI-H23 lung) | growth (NCI-H226 lung) | growth (NCI-H322M lung) | growth (HOP-62 NSCLC) | growth (NCI-H460 lung) | growth (HOP-92 NSCLC) | growth (NCI-H522 lung) | growth (A549/ATCC NSCLC) | growth (786-0 renal) | growth (COLO 205 colon) | growth (DU-145 prostate) | growth (K-562 leukemia) | growth (MALME-3M melanoma) | growth (MDA-MB-231 breast) | growth (RXF 393 renal) | growth (SF-268 CNS) | growth (SF-295 CNS) | growth (SF-539 CNS) | growth (UACC-257 melanoma) | growth (M14 melanoma)
O=C1/C(=C/c2ccc(Cl)cc2)COc2ccc(O)cc21 | 90.9% | 98.8% | 94.8% | 102% | 102% | 95.9% | 13.9% | 89% | 64.2% | 78.2% | 89.7% | 2.41% (active) | 94.9% | 86% | 97.9% | 79.3% | 101% | 88.1% | 104% | 86%
Cc1ccc(-n2c(=S)[nH]c3sc4c(c3c2=O)CCC(=O)C4)cc1 | 68.7% | 83.4% | 89.5% | 63.6% | 17.2% | 57% | 10.2% | 51.8% | 29.5% | 81.6% | 37.8% | 17% | 50.9% | 54.6% | 23.8% | 48.2% | 47.9% | 11.8% | 54.5% | 25.9%
COc1ccc2c(O)c(/C=C3\N=Nc4ccccc43)oc2c1C[C@@H]1CCNC[C@H]1F | 70.2% | 58.3% | 87.6% | 71.4% | 11.2% | 65.1% | 58.1% | 35.8% | -62.9% (active) | 58.2% | 78.6% | -37.6% (active) | 52.9% | 15.4% | 80.5% | 50.3% | 79.2% | -82.9% (active) | 77.2% | 51.6%
COC(=O)c1n[nH]c2ccc3nc(-c4cn[nH]c4C(F)(F)F)c4c(c3c12)CCCC4 | 56% | 51.6% | 45.1% | 46.9% | 29.3% | 30.9% | 23.6% | 39% | 35.5% | 3.9% (active) | 49.1% | 72.9% | 28.9% | 38.6% | 37.9% | 54.8% | 48.7% | 27.4% | 28.9% | 11%
CNC(=O)c1cc(Oc2ccc3c(c2)sc2nc(-c4cc(OC)c(OC)c(OC)c4)cn23)ccn1 | 61.1% | 49% | 72.5% | 66.8% | 66.2% | 15.8% | 50.4% | 63.6% | 68.1% | 16.7% | 75.2% | 29.3% | -8.33% (active) | 33.8% | 63.2% | 72% | 51% | 62.8% | 49.7% | 52%
O=C1C(Cl)=C(Nc2ccc(O)cc2)C(=O)N1Cc1ccc(Cl)cc1 | 85.2% | 84.5% | 77% | 84.2% | 78.9% | 69.7% | 51.9% | 71.6% | 70.6% | 35.8% | 90.2% | 11.9% | 76.2% | 74.1% | 64.3% | 57.5% | 97.4% | 65% | 70% | 24.2%
Brc1ccc(-n2cc(-c3nn[nH]n3)c(-c3cccs3)n2)cc1 | 92.9% | 80.2% | 91.9% | 91.3% | 105% | 88.2% | 88% | 89.1% | 96.6% | 117% | 107% | 100% | 93.7% | 88.1% | 105% | 100% | 95.3% | 96% | 96.1% | 95.9%
O=C1c2cccc3cccc(c23)C(=O)N1N1C(=O)c2cccc3c(N4CCOCC4)ccc(c23)C1=O | 89.1% | 95.4% | 94.5% | 87.3% | 101% | 85.6% | 102% | 95.5% | 102% | 108% | 110% | 102% | 78.8% | 76.3% | 93.4% | 96.2% | 90.7% | 101% | 96.7% | 90%
C[C@@H]1CCC[C@H]1CC(N)C(=O)O (stereo not given in full) | 97.2% | 101% | 106% | 107% | 102% | 98.2% | 105% | 110% | 104% | 116% | 106% | 99% | 149% | 121% | 117% | 105% | 106% | 105% | 106% | 98.8%
CNc1nc(S(=O)c2ccc(C#N)cc2)nc2ccccc12 (stereo not given) | 78.4% | 81.1% | 99.6% | 98.5% | 85.2% | 75% | 50.3% | 90.1% | 97.5% | 91.6% | 40.6% | 24.9% | 54.8% | 54.8% | 62.9% | 87.8% | 99.5% | 92% | 85.3% | 71.5%
CC1(c2ccccc2O)NN=C(/N=C/c2cccc([N+](=O)[O-])c2)N1C(Cc1c[nH]c2ccccc12)C(=O)O (stereo not given) | 80.3% | 82.1% | 97.6% | 65.8% | 102% | 81.2% | 70.2% | 103% | 99.5% | 84% | 114% | 89.8% | 94.1% | 80.5% | 90.9% | 95.7% | 107% | 99.4% | 90.6% | 92%
CCOC(=O)c1c(C)c2c(n1C)CSc1cc(C(=O)c3ccccc3)c(=O)[nH]c1-2 | 81.7% [100 µM] | 98.3% [100 µM] | 90.5% [100 µM] | 103% [100 µM] | 79.6% [100 µM] | 84.4% [100 µM] | 97.5% [100 µM] | 78.9% [100 µM] | 106% [100 µM] | 117% [100 µM] | 100% [100 µM] | 102% [100 µM] | 90.8% [100 µM] | 87.1% [100 µM] | 134% [100 µM] | 90.8% [100 µM] | 103% [100 µM] | 94.7% [100 µM] | 120% [100 µM] | 108% [100 µM]
CC(=O)N1N=C(c2ccc(Nc3nc(Nc4ccc(Cl)cc4)nc(Nc4ccc(Cl)cc4)n3)cc2)CC1c1ccco1 (stereo not given) | 85.4% | 100% | 103% | 91.9% | 96.9% | 99.9% | 68.4% | 72.1% | 86.7% | 109% | 107% | 79.5% | 97.9% | 92.7% | 71.1% | 103% | 92.8% | 96% | 96.4% | 90.5%
CCOc1nc(-c2ccccc2)cc2c(O)c(C(=O)NN)[nH]c(=O)c12 | 117% | 105% | 104% | 123% | 86.1% | 93.2% | 88.5% | 103% | 97.3% | 121% | 120% | 134% | 112% | 99.3% | 108% | 86.2% | 107% | 96.9% | 103% | 98.8%
